Screening results from PubChem.
Shown are actives, neighbours in structure and some others; about 2.3% of the full set was active somewhere.
M1 ag parental: nonselective activator or artifact in parental CHO-K1 cells. Fluo-8 calcium fluorescence; scaled to maximal ATP response, vehicle zero. activation, % at 3 µM. 0.48% of 360,000 active. AID 602248; in the data active means activation above about 15%;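 further: untransfected CHO-K1 host cells lacking M1 receptor as counterscreen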
CHRM1 PAM: potentiates human M1 receptor response to acetylcholine; CHO-K1 hM1, Fluo-8 calcium fluorescence, ACh EC20; 0% = ACh EC20, 100% = maximal ACh; 0.088% of 360,000 active; activation, % at 3 µM; in the data active means activation above about 19%, passing the limit was not always enough
Target sequence (P11229 whole entry, looked up): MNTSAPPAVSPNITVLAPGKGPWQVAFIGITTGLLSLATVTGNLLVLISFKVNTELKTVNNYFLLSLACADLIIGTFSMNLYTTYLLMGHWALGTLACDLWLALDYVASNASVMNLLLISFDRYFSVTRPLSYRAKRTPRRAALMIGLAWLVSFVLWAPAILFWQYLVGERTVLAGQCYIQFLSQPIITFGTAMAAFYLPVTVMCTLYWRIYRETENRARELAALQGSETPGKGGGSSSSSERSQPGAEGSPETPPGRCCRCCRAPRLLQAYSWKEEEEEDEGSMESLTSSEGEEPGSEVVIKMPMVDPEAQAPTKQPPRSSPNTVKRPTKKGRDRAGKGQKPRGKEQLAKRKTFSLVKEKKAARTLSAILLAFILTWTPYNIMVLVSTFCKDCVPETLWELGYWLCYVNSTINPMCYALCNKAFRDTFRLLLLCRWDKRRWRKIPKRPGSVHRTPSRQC
CHO-K1 Ca PAM: counter-screen for M1 PAMs: effect in parental CHO-K1 cells; 0.02% of 360,000 active; ATP EC20, Fluo-8 calcium fluorescence; 0% at ATP EC20, 100% at ATP max; activation, % at 3 µM;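 active means activation above the run cutoff, the mean activation of all test compounds plus 3 SD, cut at about 40% in these data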;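 further: peak over basal fluorescence ratio in a 140 s read after ATP addition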
CHRM1 antagonist: human CHRM1 antagonism. inhibition, % at 3 µM. 1.3% of 360,000 active. CHO-K1 hM1, Fluo-8 calcium fluorescence, ACh EC80 antagonist;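 active means percent inhibition above its own plate's cutoff, namely the mean of that plate's compound wells plus 3 SD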;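 further: peak over basal fluorescence ratio during 140 s after agonist addition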
M1 ag: human M1 muscarinic receptor agonism; 0.33% of 360,000 active; activation, % at 3 µM; CHO-K1 hM1, Fluo-8 calcium fluorescence, agonist mode; 0% DMSO, 100% acetylcholine EC100; P11229; AID 588814;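 active means activation above the run's mean compound activation plus 3 SD, cut at about 16% in these data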;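 further: peak over basal fluorescence ratio within a 140 s kinetic read after compound addition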
CHO-K1 Ca antag: counter-screen for M1 antagonists: effect in parental CHO-K1 cells | ATP-induced calcium, Fluo-8 fluorescence | inhibition, % at 3 µM | 0.6% of 360,000 active;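 active means inhibition above a per-plate cutoff, the plate's mean sample inhibition plus 3 SD, cut at about 24% in these data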
A number is an active result; 0 = inactive; - = no result given.

SMILES	M1 ag parental	CHRM1 PAM	CHO-K1 Ca PAM	CHRM1 antagonist	M1 ag	CHO-K1 Ca antag
CN(C)C(CNC(=O)c1ccc(C(F)(F)F)cc1)c1ccco1 (centres undefined)	0	0	0	0	0	0
CC(C)=N/N=C(/c1ccc([N+](=O)[O-])cc1)C12CN3CN(CN(C3)C1)C2	0	0	0	0	50	0
Nc1ccc2c3c(cccc13)-c1ccccc1-2	35.4	0	0	42.4	36.8	37.5
O=C(Nc1ccnn1C1CCN(Cc2cccc(OCCO)c2)CC1)C1CCOC1 (centres undefined)	0	0	0	0	0	0
O=C(NC1CCCCC1)C(c1ccccc1)N1CCCC1 (centres undefined)	0	0	0	79.8	0	0
COc1ccc(CN2C(=O)C(CC(=O)NCCCCc3ccccc3)CC(C(=O)N(C)C)=C2C)cc1 (centres undefined)	0	0	0	0	52.6	0
NS(=O)(=O)c1ccc(CCNC(=O)c2ccc(C#CC3(O)CCCCC3)cc2)cc1	0	0	0	38	0	0
O=C(NC(c1ccc(F)cc1)c1ccc2ccccc2n1)C1CCN(Cc2ccc3ccccc3n2)CC1 (centres undefined)	0	0	0	0	0	0
O=C(Nc1ccc(N2CCOCC2)cc1)c1cccc(S(=O)(=O)N2CCCC2)c1	0	0	0	34	0	0
COc1cccc(CC(=O)OCC(=O)N(C)CC(=O)Nc2ccc(Cl)c(C(F)(F)F)c2)c1	0	0	0	0	0	0
CC(C)(C)c1ccc(OCC(=O)N/N=C/c2ccc(N3CCOCC3)cc2)cc1	0	0	0	0	0	0
Cc1nn(CC(=O)NCc2ccc(OC(C)C)cc2)c(=O)c2cc(-c3ccccc3)nn12	0	0	0	0	0	0
COc1ccc(CCNC(=O)Nc2cccc([N+](=O)[O-])c2)cc1	15	0	0	0	0	0
NC(=O)c1ccccc1NC(=O)c1ccccc1Cl	0	0	0	0	0	0
COc1ccc(C(=O)Nc2ccc3cn[nH]c3c2)c(OC)c1	0	0	0	0	0	0
COCCCNc1ncnc2sc3c(c12)CCC(C)C3 (centres undefined)	0	0	0	0	0	30
O=C(c1ccccc1)c1ccc(N2CCN(C(=O)c3ccc(F)cc3F)CC2)c(F)c1	0	0	0	0	0	0
Cc1cc(-c2nnc(SCC(=O)Nc3ccccc3C(F)(F)F)o2)c(C)n1-c1ccccc1	0	0	0	0	17	0
COc1cccc(/C=N/Nc2ncnc3scc(-c4ccccc4)c23)c1O	0	0	0	34	0	0
CC1(c2ccc(Cl)cc2)NC(=O)N(CC(=O)Nc2ccc3c(c2)OCO3)C1=O (centres undefined)	0	0	0	0	20	0
Cc1ccc(NC(=O)NNC(=O)c2snnc2C)cc1	0	0	0	0	0	0
C=CCc1cccc(/C=N/NC(=O)c2ccc3nc[nH]c3c2)c1O	0	0	0	0	0	0
O=c1cc(-c2ccc(O)cc2)oc2cc(O)cc(O)c12	0	0	0	0	0	0
C=CCC1(CC=C)CCCN1C(=O)c1cc(COc2cccc(OC)c2)on1	0	0	0	0	0	0
COC(=O)c1ccc(OS(=O)(=O)c2ccc(NC(C)=O)cc2)cc1	0	0	0	0	0	24
SMILES	M1 ag parental	CHRM1 PAM	CHO-K1 Ca PAM	CHRM1 antagonist	M1 ag	CHO-K1 Ca antag
C=CC[C@H](CC(=O)NCCO)C(=O)NCCOC(=O)[C@@H](CC=C)CC(=O)OC(C)(C)C	0	0	0	0	0	0
CCN(C(=O)c1ccc(C(C)(C)C)cc1)c1nnc(Cn2nnc3ccccc32)s1	0	0	0	36.9	0	31.3
CCOC(=O)CSc1ccc2nnc(-c3cccnc3)n2n1	0	0	0	0	0	0
Cn1c(=O)c2[nH]c(CCCCc3nc4ccccc4[nH]3)nc2n(C)c1=O	0	0	0	0	0	0
CCCCCCC(NC(=O)c1ccc(C)cc1)C(=O)O (centres undefined)	0	0	0	0	0	0
COc1ccc(NC(=O)COc2ccccc2C(N)=O)cc1S(=O)(=O)N1CCCCC1	0	0	0	0	0	0
CCN(CC)S(=O)(=O)c1cc(NC(=O)CNc2cccc(S(=O)(=O)N3CCCC3)c2)ccc1C	0	0	0	29	0	0
COc1ccccc1N(C)S(=O)(=O)c1ccc(C(=O)N(C)Cc2ccc(OC(F)F)cc2)cc1	0	0	0	26.7	0	0
O=C1c2cccc3c(N4CCCCC4)ccc(c23)C(=O)N1CCO	17	0	0	0	0	0
Cc1cc(Nc2ccccc2)nn1C(=O)c1ccc(Br)cc1	0	0	0	0	0	25
O=C(NCC1CCCO1)C1CCN(C2CCN(C(=O)CC3CCCC3)CC2)CC1 (centres undefined)	0	0	0	0	0	27
CC(C)(C)C(=O)N1CCN(c2ccc3c(c2)C2CC3CCN2C(=O)OCc2ccccc2)CC1 (centres undefined)	0	0	0	0	0	0
Cc1cc2nnc(SC(C)C#N)n2c2ccccc12 (centres undefined)	0	0	0	0	0	0
CSCC(=O)NS(=O)(=O)c1ccc(C)cc1	0	0	0	0	0	28
CNc1cccc(-c2c(OC)cccc2OC)n1	0	0	0	0	0	0
CCCCN(C(C)=O)c1ccc2c(c1)C1CC2CCN1C(=O)OCc1ccccc1 (centres undefined)	0	0	0	33.6	0	0
Cc1cccc(-n2c(C)cc(/C=N/n3cnnc3)c2C)c1	0	0	0	70	0	0
O=C(CN1C(=O)C(c2ccc(F)cc2)=NC12CCCC2)Nc1ccc(F)cc1	0	0	0	0	0	36.2
CCn1c(COc2ccc(C)cc2)nnc1SCc1ccc(C#N)cc1	0	0	0	0	0	0
CN(C)CCOC1c2ccccc2CSc2ccccc21 (centres undefined)	0	0	0	99	0	0
COc1cc(/C=N/NC(=O)c2ccccn2)ccc1OC(=O)c1ccccc1Br	0	0	0	0	0	27.5
Cc1ccc(CNC(=O)C2CC3Cn4c(nc5cc6ccccc6cc54)C3N2C)o1 (centres undefined)	0	0	0	0	0	0
Fc1ccc(Nc2nnc(C(F)(F)F)s2)cc1Cl	0	0	0	37	0	41
CC1=C(C(=O)Nc2cccnc2)C(c2ccc3c(c2)OCO3)C2=C(CCCC2=O)N1 (centres undefined)	0	0	0	0	0	0
CC1(C)CC(=O)c2c(oc3ccc(NS(=O)(=O)c4ccc(C(=O)O)cc4)cc23)C1	0	0	0	0	0	24.5
CSc1nc2c(c(=O)[nH]1)C(c1ccc(Br)cc1)CC(=O)N2 (centres undefined)	16	0	0	0	0	0
Cc1c(O)ccc(/C=N/Nc2nc(-c3cccnc3)nc3ccccc23)c1O	0	0	0	31.9	0	0
Cc1ccc(S(=O)(=O)N2CCCCC2)cc1NC(=O)c1cnccn1	0	0	0	0	0	0
NNC(=O)c1csc(-c2ccc(C(F)(F)F)cc2Cl)n1	0	0	0	0	0	0
